Inconclusive results are not listed. Where a call stands in place of a potency, no number is given. Calls of active or inactive are those of the source. The call rests on the fitted dose curve; in most records, active means well fitted curve in the direction sought with a large enough effect; inconclusive means small, poorly fitted or top-dose-only effect, or another doubt; inactive means no such curve, though single readings can be large; an effect the other way counts as inactive or inconclusive.
How the values were obtained:
[1] = S16 Schwann cell viability assay (CellTiter-Glo assay) (AID 624031);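 further: cellular ATP luminescence as a viability measure; nearly all actives have a fitted effect of over 70% in size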
Procedure, shortened: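 This viability control uses native rat S16 Schwann cells grown in DMEM plus 10% FBS. After a 24 h compound treatment at 37 °C, CellTiter-Glo luminescence reports ATP content, scaled against DMSO-treated and cell-free wells.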

AA1029 = assay: qHTS profiling for inhibitors of Plasmodium falciparum proliferation (AID 504749); further: nearly all actives have a fitted effect of over 60% in size; further: potency means the concentration at half of the fitted maximal effect; conditions: P. falciparum in erythrocytes, SYBR Green DNA, 72 h; series mostly up to 28.7 µM
Procedure, shortened: (§1)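 SYBR Green fluorescence of parasite DNA, read after lysis and overnight dark incubation, measured growth over 72 h in erythrocyte culture at 0.3% parasitemia and 2.5% hematocrit. Data normalised to DMSO and 0.29 uM artemisinin, with plate-drift correction.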

AS120 = assay: as above; conditions: P. falciparum in erythrocytes, SYBR Green DNA, 72 h; series mostly up to 28.7 µM
Procedure, shortened: as §1

ATS189 = assay: as above; conditions: P. falciparum in erythrocytes, SYBR Green DNA, 72 h; series mostly up to 28.7 µM
Procedure, shortened: as §1

CP185 = assay: as above; conditions: P. falciparum in erythrocytes, SYBR Green DNA, 72 h; series mostly up to 28.7 µM
Procedure, shortened: as §1

CP194 = assay: as above; conditions: P. falciparum in erythrocytes, SYBR Green DNA, 72 h; series mostly up to 28.7 µM
Procedure, shortened: as §1

CP203 = assay: as above; conditions: P. falciparum in erythrocytes, SYBR Green DNA, 72 h; series mostly up to 28.7 µM
Procedure, shortened: as §1

CP215 = assay: as above; conditions: P. falciparum in erythrocytes, SYBR Green DNA, 72 h; series mostly up to 28.7 µM
Procedure, shortened: as §1

CP237 = assay: as above; conditions: P. falciparum in erythrocytes, SYBR Green DNA, 72 h; series mostly up to 28.7 µM
Procedure, shortened: as §1

CP252 = assay: as above; conditions: P. falciparum in erythrocytes, SYBR Green DNA, 72 h; series mostly up to 28.7 µM
Procedure, shortened: as §1

CP256 = assay: as above; conditions: P. falciparum in erythrocytes, SYBR Green DNA, 72 h; series mostly up to 28.7 µM
Procedure, shortened: as §1

CP265 = assay: as above; conditions: P. falciparum in erythrocytes, SYBR Green DNA, 72 h; series mostly up to 28.7 µM
Procedure, shortened: as §1

CP266 = assay: as above; conditions: P. falciparum in erythrocytes, SYBR Green DNA, 72 h; series mostly up to 28.7 µM
Procedure, shortened: as §1

CP268 = assay: as above; conditions: P. falciparum in erythrocytes, SYBR Green DNA, 72 h; series mostly up to 28.7 µM
Procedure, shortened: as §1

CP297 = assay: as above; conditions: P. falciparum in erythrocytes, SYBR Green DNA, 72 h; series mostly up to 28.7 µM
Procedure, shortened: as §1

CP305 = assay: as above; conditions: P. falciparum in erythrocytes, SYBR Green DNA, 72 h; series mostly up to 28.7 µM
Procedure, shortened: as §1

ECU = assay: as above; conditions: P. falciparum in erythrocytes, SYBR Green DNA, 72 h; series mostly up to 28.7 µM
Procedure, shortened: as §1

HB3 = assay: as above; conditions: P. falciparum in erythrocytes, SYBR Green DNA, 72 h; series mostly up to 28.7 µM
Procedure, shortened: as §1

PC15 = assay: as above; conditions: P. falciparum in erythrocytes, SYBR Green DNA, 72 h; series mostly up to 28.7 µM
Procedure, shortened: as §1

TAB109 = assay: as above; conditions: P. falciparum in erythrocytes, SYBR Green DNA, 72 h; series mostly up to 28.7 µM
Procedure, shortened: as §1

Compound	Potency [1]	Potency (AA1029)	Potency (AS120)	Potency (ATS189)	Potency (CP185)	Potency (CP194)	Potency (CP203)	Potency (CP215)	Potency (CP237)	Potency (CP252)	Potency (CP256)	Potency (CP265)	Potency (CP266)	Potency (CP268)	Potency (CP297)	Potency (CP305)	Potency (ECU)	Potency (HB3)	Potency (PC15)	Potency (TAB109)
OCC(O)C(O)C(O)C(O)CO (stereo unspecified)	inactive	inactive	inactive	inactive	inactive	inactive	inactive	inactive	inactive	inactive	inactive	inactive	inactive	inactive	inactive	inactive	inactive	inactive	inactive	inactive
C[C@]12CC[C@@H]3c4ccc(O)cc4CC[C@H]3[C@@H]1CCC2OC(=O)CCC1CCCC1 (stereo partly specified)		inactive	inactive	inactive	inactive	inactive	inactive	inactive		inactive	inactive	inactive	inactive	inactive	inactive	inactive	inactive	inactive		inactive
NC(C(=O)O)C(O)c1ccc(O)c(O)c1 (stereo unspecified)															16.9 µM (active)				inactive	
CCOc1ccccc1O[C@@H](c1ccccc1)[C@@H]1CNCCO1	inactive	5.62 µM (active)	11.2 µM (active)		inactive			inactive					inactive	inactive		inactive	7.94 µM (active)	inactive		
C=C1CC2C3C=C(C)C4=CC(=O)CCC4(C)C3CCC2(C)[C@@]1(OC(C)=O)C(C)=O (stereo partly specified)			inactive		inactive				inactive	inactive		inactive					inactive		inactive	inactive
CC1=C(C/C=C(\C)CCCC(C)CCCC(C)CCCC(C)C)C(=O)c2ccccc2C1=O (stereo unspecified)	inactive				inactive	inactive	inactive	inactive		inactive	inactive		inactive	inactive	inactive	inactive	inactive	11.2 µM (active)		
Oc1cc2cc(CCN3CCN(c4nsc5ccccc45)CC3)c(Cl)cc2[nH]1		inactive		inactive	inactive	inactive	inactive	inactive		inactive	inactive	inactive	inactive		inactive	inactive	inactive			
C/C=C1/NN(CCCN2CCN(c3cccc(Cl)c3)CC2)C(=O)N1CCOc1ccccc1	inactive	inactive	inactive	inactive	inactive	inactive		inactive		inactive	inactive	inactive	inactive	inactive		inactive	inactive	inactive	inactive	inactive
C#C[C@@]1(O)CC[C@@H]2[C@H]3CCC4=C/C(=N\O)CC[C@H]4[C@@H]3CC[C@]21CC	inactive	inactive	inactive	inactive	inactive		inactive	inactive	inactive	inactive	inactive	inactive	inactive	inactive	inactive	inactive	inactive	inactive	inactive	inactive
Cc1cnc(NC(=O)C2C(=O)c3ccccc3S(=O)(=O)N2C)s1 (stereo unspecified)	inactive	inactive	inactive	inactive	inactive	inactive	inactive	inactive	inactive	inactive	inactive	inactive		inactive	inactive	inactive	inactive	inactive	inactive	inactive
Cc1c(C)c2c(c(C)c1O)CCC(C)(CCCC(C)CCCC(C)CCCC(C)C)O2 (stereo unspecified)	inactive	inactive	inactive	inactive	inactive	inactive	inactive	inactive	inactive	inactive	inactive	inactive	inactive	inactive		inactive	inactive	inactive	inactive	inactive
O=C1Oc2ccccc2C(=O)C1C(CC(O)c1ccc(-c2ccc(Br)cc2)cc1)c1ccccc1 (stereo unspecified)	inactive	inactive	inactive		inactive	inactive	inactive	inactive	inactive	inactive		inactive	inactive	inactive	inactive	inactive		inactive	inactive	inactive
Nc1nc(Cl)nc2c1ncn2[C@@H]1O[C@H](CO)[C@H](O)C1F (stereo partly specified)	inactive	inactive	inactive	inactive	inactive	inactive	inactive	inactive	inactive	inactive	inactive	inactive	inactive	inactive	inactive	inactive	inactive	inactive	inactive	inactive
CC1(C)SC2[C@@H](N=CN3CCCCCC3)C(=O)N2[C@H]1C(=O)O (stereo partly specified)	inactive	inactive	inactive	inactive	inactive	inactive	inactive		inactive	inactive		inactive	inactive	inactive		inactive	inactive	inactive	inactive	inactive
CN(C)CC[C@@](O)(c1ccccc1)c1ccccc1Cl		4.47 µM (active)	8.91 µM (active)	5.62 µM (active)	11.2 µM (active)	7.57 µM (active)			1.41 µM (active)	11.2 µM (active)	5.62 µM (active)	7.08 µM (active)		13.5 µM (active)	5.36 µM (active)		7.94 µM (active)		7.08 µM (active)	7.08 µM (active)
C[C@H](CN1c2ccccc2Sc2cccnc21)N(C)C		7.94 µM (active)	11.2 µM (active)	5.01 µM (active)	11.2 µM (active)		13.5 µM (active)	9.53 µM (active)	2 µM (active)	11.2 µM (active)					15.1 µM (active)		inactive	inactive		7.08 µM (active)
COc1ccc(C(=O)/C(Br)=C/C(=O)O)cc1	inactive	inactive		inactive	inactive		inactive		inactive	inactive	inactive	inactive	inactive	inactive	inactive			inactive	inactive	
C=C1C(n2cnc3c(=O)[nH]c(N)nc32)C[C@H](O)[C@H]1CO (stereo partly specified)	inactive	inactive	inactive	inactive		inactive		inactive	inactive	inactive		inactive	inactive		inactive		inactive	inactive		
CC(C)(C)NC[C@H](O)CSc1nc(-c2ccc(C(N)=O)s2)cs1	inactive	inactive	inactive	inactive	inactive	inactive	inactive	inactive	inactive	inactive	inactive	inactive	inactive	inactive	inactive	inactive	inactive	inactive	inactive	inactive
COC(=O)C1C2CC3c4[nH]c5cc(OC)ccc5c4CCN3CC2CC(OC)C1OC (stereo unspecified)		inactive	inactive	inactive	inactive	inactive	inactive	inactive	inactive	inactive	inactive	inactive	inactive	inactive	inactive	inactive	inactive	inactive	inactive	inactive
CC1=C[C@@H](O)CC(C)(C)[C@@H]1/C=C/C(C)=C/C=C/C(C)=C/C=C/C=C(C)/C=C/C=C(C)/C=C/C1=C(C)C[C@H](O)CC1(C)C	inactive			inactive	inactive	inactive	inactive			inactive	inactive		inactive	inactive		inactive		11.2 µM (active)		inactive
C=C1/C(=C\C=C2/CCC[C@]3(C)[C@@H]([C@H](C)/C=C/[C@@H](O)C4CC4)CC[C@@H]23)C[C@@H](O)C[C@@H]1O	inactive	inactive		inactive	inactive	inactive	inactive	inactive	inactive	inactive	inactive		inactive	inactive	inactive	inactive	inactive	inactive	inactive	inactive
CC1(C)O[C@@H]2C[C@H]3[C@@H]4CCC5=CC(=O)C=C[C@]5(C)[C@H]4C(O)C[C@]3(C)[C@]2(C(=O)CO)O1 (stereo partly specified)	inactive			inactive	inactive	inactive	inactive	inactive		inactive	inactive	inactive		inactive	inactive	inactive		inactive	inactive	inactive
CCC(C)C(N)C(=O)O (stereo unspecified)	inactive	inactive	inactive	inactive	inactive	inactive	inactive	inactive	inactive	inactive	inactive	inactive	inactive	inactive	inactive	inactive	inactive	inactive	inactive	inactive
C=C1CC[C@H](O)C/C1=C/C=C1\CCC[C@]2(C)[C@@H]([C@H](C)CCCC(C)(C)O)CC[C@@H]12		12.6 µM (active)	10 µM (active)			inactive	inactive						inactive	inactive	13.5 µM (active)	inactive	12.6 µM (active)			
O=C(O)C[CH2][Ge](=[O])[O][Ge](=[O])[CH2]CC(=O)O	inactive	inactive	inactive	inactive	inactive	inactive	inactive	inactive	inactive	inactive	inactive	inactive	inactive	inactive	inactive	inactive	inactive	inactive	inactive	inactive
CC1CCC(O)C/C1=C\C=C1/CCCC2(C)C1CCC2C(C)/C=C/C(C)C(C)C (stereo unspecified)		inactive	inactive	inactive	inactive	inactive	inactive	inactive	inactive	inactive	inactive	inactive	inactive	inactive		inactive		inactive	inactive	inactive
CC(C)CCCC(C)C1CC(=O)C2=C3CCC4CC(O)CCC4(C)C3CCC21C (stereo unspecified)	inactive	inactive	inactive	inactive	inactive	inactive	inactive	inactive		inactive	inactive	inactive	inactive	inactive	inactive	inactive	inactive		inactive	inactive
CNC1CCc2cc(OC)c(OC)c(OC)c2-c2ccc(OC)c(=O)cc21 (stereo unspecified)	inactive	inactive	inactive	inactive	inactive	inactive	inactive	inactive		inactive	inactive	inactive	inactive	inactive	inactive	inactive	inactive	inactive	inactive	inactive

Reference: PubChem BioAssay (NCATS)
